Source: the supplement of paper PMC10981050
Several values for one entry are separate records, joined by “and”; a condition that tells them apart may be missing. Identical values can stand only once. Counter-ions that a name gives are not always drawn.

What was measured:
Assay in all cases: cell viability relative to vehicle control; higher = less cytotoxic
Conditions in all cases: 10 µM
[1] = test system: K562
How it was run: (§1)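 After removal of identity-inconsistent compounds, the Selleck bioactive, kinase and epigenetic probe libraries were screened on CRISPR-edited mutant clones and isogenic wild-type clones of four leukaemia lines. Plates were 384-well, each well holding 2000 cells in 50 µL medium and receiving a single 10 µM acoustically dispensed dose. CellTiter-Glo luminescence was read 48 h later, after the supernatant was taken off. Genedata Screener was used to express viability as percent of the on-plate vehicle control.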

[2] = test system: MARIMO
How it was run: as §1

[3] = test system: MOLM14
How it was run: as §1

[4] = test system: OCI-AML2
How it was run: as §1

SMILES	cell viability ([1]; SRSF2 genotype: SRSF2 P95H/wt)	cell viability ([1]; SRSF2 genotype: SRSF2 wt/wt)	cell viability ([2]; SRSF2 genotype: SRSF2 P95H/wt)	cell viability ([2]; SRSF2 genotype: SRSF2 wt/wt)	cell viability ([3]; SRSF2 genotype: SRSF2 P95H/wt)	cell viability ([3]; SRSF2 genotype: SRSF2 wt/wt)	cell viability ([4]; SRSF2 genotype: P95H/wt)	cell viability ([4]; SRSF2 genotype: wt/wt)
COc1cc2c(cc1OC)[C@H]1[C@@H](C)c3ccc(OC)c(OC)c3CN1CC2 [Corydaline]	84.4% and 88.8%	86.6%	83.2%	82%	89.4%	90.9%	73.8%	79.1%
CC1OC(OC2C(OC3CC4(C)C(CC(O)C5C(C6(C)CCC(C(C)(C)O)O6)CCC54C)C4(C)CCC(O)C(C)(C)C34)OC(CO)C(O)C2O)C(O)C(O)C1O (configuration not stated) [Pseudoginsenoside F11]	107% and 104%	111%	107%	103%	113%	108%	103%	98.4%
CO/N=C(\C(=O)N[C@@H]1C(=O)N2C(C(=O)OCOC(=O)C(C)(C)C)=C(/C=C\c3scnc3C)CS[C@H]12)c1csc(N)n1 [Cefditoren pivoxil]	103% and 99.7%	101%	104%	111%	94.5%	103%	102%	111%
COc1ccccc1OCC(O)CN1CCN(CC(=O)Nc2c(C)cccc2C)CC1 (configuration not stated) [Ranolazine (Ranexa)]	99.1% and 96.1%	91.9%	96.6%	102%	97.8%	99.2%	94.9%	102%
COc1cc2oc(=O)ccc2c(OC)c1C[C@@H](O)C(C)(C)O [Toddalolactone]	106% and 101%	104%	102%	105%	112%	106%	102%	104%
C[C@H](Cn1cnc2c(N)ncnc21)OCP(=O)(O)O [Tenofovir (Viread)]	101%	98.5%	97.2%	101%	105%	98.3%	106%	109%
O=C1C(N(CO)C(=O)NCO)N(CO)C(=O)N1CO (configuration not stated) [Diazolidinyl urea]	96.3% and 98.6%	106%	98.9%	98.3%	93.8%	104%	111%	129%
COc1cc(Nc2c(C#N)cnc3cc(OCCCN4CCN(C)CC4)c(OC)cc23)c(Cl)cc1Cl [Bosutinib (SKI-606)]	2.19% and 3.5%	3.73%	38.5%	37.6%	7.61%	11.1%	1.53%	7.73%
C[C@@H]1O[C@@H]1P(=O)(O)O [fosfomycin tromethamine]	108% and 107%	100%	109%	114%	103%	104%	106%	98.6%
CC(C)(Oc1ccc(C2CC2(Cl)Cl)cc1)C(=O)O (configuration not stated) [Ciprofibrate]	101% and 96.8%	97.7%	89.6%	106%	98%	99.4%	94.3%	110%
Cn1cc(-c2cnn3c(N)c(Br)c([C@@H]4CCCNC4)nc23)cn1	42.2% and 58.8%	25.3%	50.4%	61.6%	12.8%	7.07%	9.84%	11.1%
CC#C[C@]1(O)CC[C@H]2[C@@H]3CCC4=CC(=O)CCC4=C3[C@@H](c3ccc(N(C)C)cc3)C[C@@]21C [Mifepristone (Mifeprex)]	84.3% and 91.5%	86.8%	86.7%	90.7%	79.7%	89.6%	104%	92.6%
C[n+]1c2ccccc2nc2ccccc21 [Phenazine methosulfate]	6.28% and 2.85%	13.5%	4.9%	8.06%	2.87%	1.78%	2.71%	4.56%
Nc1nc(NCCc2ccc(O)cc2)nc2nc(-c3ccco3)nn12	92.4% and 100%	94.8%	102%	110%	94.4%	104%	97%	104%
N#CCNC(=O)c1ccc(-c2ccnc(Nc3ccc(N4CCOCC4)cc3)n2)cc1 [Momelotinib (CYT387)]	81.2% and 85.3%	86.1%	26.7%	42.8%	15%	5.08%	11%	15.7%
O=c1ccn([C@@H]2O[C@H](CO)[C@@H](O)[C@H]2O)c(=O)[nH]1 [Uridine]	105% and 90%	94.1%	81.2%	92.2%	82.8%	90%	78.3%	92.8%
Cc1cc(CN2CCN(c3c(Br)cnc4nc(-c5ccc(N6CCN(C)CC6)cc5)[nH]c34)CC2)no1	19.6% and 18.5%	24.2%	88.8%	87%	0.57%	0.62%	6.22%	1.52%
COc1ccc(C(NC(=O)c2cnc(-c3cccnn3)[nH]c2=O)c2ccc(OC)cc2)cc1	115% and 108%	111%	99%	99.6%	104%	104%	106%	113%
CNCC[C@H](Oc1cccc2ccccc12)c1cccs1 [Duloxetine HCl (Cymbalta)]	45.7% and 60.1%	54.7%	55%	61.4%	55.9%	70.9%	46.2%	53.5%
CN1CCN(Cc2ccc(-c3cnc4[nH]cc(-c5ccc6[nH]ccc6c5)c4c3)cc2)CC1	2.18% and 1.72%	2.36%	0.62%	0.44%	0.32%	0.4%	0.33%	0.41%

SMILES	cell viability ([1]; SRSF2 genotype: SRSF2 P95H/wt)	cell viability ([1]; SRSF2 genotype: SRSF2 wt/wt)	cell viability ([2]; SRSF2 genotype: SRSF2 P95H/wt)	cell viability ([2]; SRSF2 genotype: SRSF2 wt/wt)	cell viability ([3]; SRSF2 genotype: SRSF2 P95H/wt)	cell viability ([3]; SRSF2 genotype: SRSF2 wt/wt)	cell viability ([4]; SRSF2 genotype: P95H/wt)	cell viability ([4]; SRSF2 genotype: wt/wt)
COc1ccccc1N1CCN(CC(O)COc2cccc3ccccc23)CC1 (configuration not stated) [Naftopidil (Flivas)]	74.1% and 86.9%	79.5%	66.2%	71.5%	64.1%	72.3%	83.5%	84.6%
C[S+]([O-])c1ccc(-c2nc(-c3ccc(F)cc3)c(-c3ccncc3)[nH]2)cc1 (configuration not stated)	96.3% and 94.8%	88.4%	110%	113%	109%	99.9%	109%	102%
CCOc1ccc(Cc2cc([C@@H]3O[C@H](CO)[C@@H](O)[C@H](O)[C@H]3O)ccc2Cl)cc1 [Dapagliflozin]	93.8% and 97.1%	105%	102%	96.9%	95.9%	99.4%	97.7%	105%
Cc1ccc(O)c(O)c1 [4-Methylcatechol]	94.8% and 90.4%	98.3%	61.1%	89.5%	75.4%	85.3%	94%	90.9%
CC(=O)O[C@H](CC(=O)O)C[N+](C)(C)C [O-Acetyl-L-carnitine hydrochloride]	112% and 110%	110%	110%	110%	101%	108%	105%	104%
CCCCCCCCN=c1ccn(CCCCCCCCCCn2ccc(=NCCCCCCCC)cc2)cc1 [Octenidine Dihydrochloride]	0.46% and 0.39%	0.55%	0.32%	0.34%	0.3%	0.33%	0.29%	0.41%
NC12CC3CC(CC(C3)C1)C2 [Amantadine hydrochloride (Symmetrel)]	99.7% and 116%	107%	107%	103%	106%	112%	111%	100%
COc1cc2nc(N3CCCN(C)CC3)nc(NC3CCN(Cc4ccccc4)CC3)c2cc1OC	6.31% and 1.97%	3.98%	0.75%	0.69%	0.24%	0.26%	0.23%	0.28%
COC(=O)c1cc(OC)c(OC)c(OC)c1 [Methyl EudesMate]	103% and 105%	100%	97.6%	109%	108%	106%	102%	110%
COc1cc(C(C)=O)ccc1OCCCN1CCC(c2noc3cc(F)ccc23)CC1 [Iloperidone (Fanapt)]	81.7% and 86.8%	86.3%	68.2%	90.2%	85.9%	88.5%	71.4%	83.4%
CCCN(CCC)C(=O)C1=Cc2ccc(-c3ccc(C(=O)N4CCCC4)cc3)cc2N=C(N)C1 [Motolimod (VTX-2337)]	34.5% and 40.5%	38.8%	33.2%	25.7%	26.5%	31%	21.7%	29%
C[C@]1(O)C[C@@H](O)[C@@H]2C=CO[C@@H](O[C@@H]3O[C@H](CO)[C@@H](O)[C@H](O)[C@H]3O)[C@@H]21 [Leonuride]	105% and 99.7%	106%	101%	94.9%	102%	101%	102%	102%
COc1cccc(CCc2ccccc2OCC(CN(C)C)OC(=O)CCC(=O)O)c1 (configuration not stated) [Sarpogrelate hydrochloride]	90.3% and 96%	92.4%	84.3%	89.3%	88.1%	102%	96.9%	100%
CCCCNC(=O)NS(=O)(=O)c1ccc(C)cc1 [Tolbutamide]	98% and 102%	102%	105%	116%	102%	105%	101%	110%
Cc1ccc(-n2[nH]c(C)c(N=Nc3cccc(-c4cccc(C(=O)O)c4)c3O)c2=O)cc1C [Eltrombopag]	77.1% and 80.1%	74.4%	62.2%	71.6%	77%	74.6%	68.8%	70.1%
CC(=O)O[C@]1(C(C)=O)CC[C@H]2[C@@H]3C=C(C)C4=CC(=O)CC[C@]4(C)[C@H]3CC[C@@]21C [Megestrol Acetate]	90.8% and 87.5%	86.6%	56.5%	46.6%	84.8%	87.6%	61.8%	73.1%
CC1=C(/C=C/C(C)=C/C=C/C(C)=C\C(=O)O)C(C)(C)CCC1 [Isotretinoin]	91.5% and 95.7%	87.2%	69.3%	76.9%	65.4%	81.5%	15.7%	41.8%
C=CC(=O)Nc1cccc(Nc2nc(Nc3ccc(NC4CN(CCF)C4)cc3OC)ncc2C(F)(F)F)c1	55.2% and 53.1%	64.8%	22.3%	19.6%	4.64%	10.4%	12.3%	17.9%
CC1(C)S[C@@H]2[C@H](NC(=O)C(c3ccccc3)S(=O)(=O)O)C(=O)N2[C@H]1C(=O)O (some centres not stated) [Sulbenicillin Sodium]	109% and 103%	97.7%	104%	113%	97.7%	105%	90.7%	99.3%
